Bioassay records from PubChem BioAssay.
Most compounds without a hit are left out; they make up all but 3.2% or so of the library.
PAX8 inh HTS = inhibitors of PAX8 transcriptional activity in RMG-I cells; AID 652154; RMG-I TPO-luciferase reporter, SteadyGlo, 24 h; 360,000 compounds, 1.2% hits; inhibition, % at 12.6 µM;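 active = mean replicate inhibition at least 60% with every replicate also reaching 60%; inconclusive = only one of the two criteria is met; inactive = mean below 60% and not all replicates reaching 60%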;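 also: luciferase light reporting Pax8 driven TPO promoter activity; plate controls were median of neutral control wells for no effect and mitoxantrone controls for full effect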
LGR2 inh = Drosophila LGR2 receptor signaling inhibition | HEK293 LGR2, CRE-luciferase, bursicon-stimulated, 4 h | inhibition, % at 9.99 µM | 380,000 compounds, 0.35% hits | AID 720647;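 active = drop in luminescence signal, shown as inhibition above about 50% in the replicate tests, limit read from the data, passing the limit was not always enough; inconclusive = probably only some replicates passing the limit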;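 also: agonist challenge used bursicon conditioned medium at about half maximal strength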
TROY signal inh = inhibitors of TROY-dependent NF-kB signaling; Q293 LMP1-TROYcd NF-kB luciferase reporter, 4 h; inhibition, % at 10 µM; 360,000 compounds, 0.98% hits;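 active = compounds whose plate-normalised and pattern-corrected inhibition of the luciferase reporter signal at the single screening dose is 50% or more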
TWEAK-Fn14 inh = inhibitors of TWEAK-Fn14 interaction signaling; TWEAK-stimulated Fn14 reporter cells, luciferase luminescence, 8 h; inhibition, % at 10 µM; 360,000 compounds, 2% hits; AID 1159606; in the data active = inhibition above about 50%
EWS-Fli block = blocks EWS/Fli oncoprotein-driven transcription. A673 NR0B1-luciferase reporter, viability-normalised. inhibition, % at 12.6 µM. 350,000 compounds, 0.67% hits. AID 651661;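 active = mean inhibition of at least 50% after viability correction, with every replicate also passing that limit; inconclusive = mean reaches 50% but only one of two replicates passes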;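 also: firefly luciferase signal divided by Alamar Blue viability fluorescence both relative to DMSO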
EBV LMP1 NFkB = Epstein-Barr LMP1 NF-kappaB reporter inhibition; inhibition, % at 12.5 µM; 350,000 compounds, 0.69% hits; LMP1-induced NF-kappaB luciferase reporter cells, luminescence; AID 504558; in the data active = inhibition above about 41%; inconclusive = no clear call, values can overlap the other calls;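 also: 0% = neutral control wells and 100% = reference inhibitor control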
The depositor's hits bear a star; ? = inconclusive; . = not tested or not shown.

SMILES | PAX8 inh HTS | LGR2 inh | TROY signal inh | TWEAK-Fn14 inh | EWS-Fli block | EBV LMP1 NFkB
Cn1c2ccccc2c(=O)c2ccc(C#CC3(O)CCCCC3)cc21 | 9 | 100* | 91* | 97* | 57* | -18
O=c1oc(-c2ccccc2)cc2ccccc12 | . | 5 | -70 | -23 | -110 | .
Fc1ccc(-c2nc3c4ccccc4ccn3c2Cc2ccccc2C(F)(F)F)cc1 | . | . | 59* | -2 | . | .
O=C(N[C@@H]1CC[C@H](CCNS(=O)(=O)c2ccc(Cl)cc2)O[C@H]1CO)c1cnccn1 | -1 | -9 | . | . | 5 | .
CN1c2ccc(-c3ccccc3F)cc2[C@@H]2[C@@H](CCN2C(=O)NC2CCCCC2)[C@H]1CO | 8 | 18 | . | . | -8 | .
COC(=O)c1ccccc1NC(=O)c1ccc(COc2cc(C)cc(C)c2)o1 | . | -10 | 1 | -6 | . | 0
Cc1cc(=O)[nH]c(NN=Cc2cc(Br)ccc2O)n1 | 17 | -4 | -24 | 13 | 1 | 56*
Cc1ccc(-n2c(-c3ccccc3)c[n+]3c2CCc2ccccc2-3)c(C)c1 | 91* | 39 | 46 | 47 | 35 | 32
O=C(C[C@H]1C[C@H]2c3cc(NC(=O)C4CCC4)ccc3O[C@H]2[C@H](CO)O1)NCc1cccc(F)c1 | 6 | 4 | . | . | -12 | .
COc1ccc(/C=N/Nc2cc(C)nc3ccc(Br)cc23)cc1 | 95* | 93* | -6 | -51 | 48 | -26
C[C@H](CO)N1C[C@H](C)[C@H](CN(C)C(=O)CCC(F)(F)F)OCCCC[C@H](C)Oc2ccc(N(C)C)cc2C1=O | 12 | -17 | . | . | -6 | .
Cc1nnc(SCC(=O)Nc2cc(-c3cc(C)c(C)cc3C)nn2-c2ccccc2)s1 | 22 | 2 | -8 | 0 | -27 | 50*
O=C(Cn1ncc(Cl)c(Cl)c1=O)NC(=O)NC1CCCCC1 | 91* | 96* | 49 | 104* | 62* | 4
O=C(CSc1cccc2cccnc12)N/N=C/c1ccc(F)cc1 | -19 | -4 | -11 | -25 | -1 | 2
O=C(NCc1ccccc1)[C@@H]1N[C@@H]2c3ccc(-c4ccccc4)c(=O)n3C[C@@H]2[C@H]1CO | . | -5 | . | . | 10 | .
O=C(C[C@@H]1CC[C@H](NC(=O)c2ccncc2)[C@H](CO)O1)NCC1CC1 | . | 4 | . | . | -7 | .
Cc1csc2sc(-c3ccnc(SCC(=O)NCc4ccccc4)n3)c(C)c12 | 30 | -14 | 4 | 2 | 55* | 16
O=c1ccn(Cc2ccccc2)cc1 | 14 | -1 | -3 | 23 | -1 | 4
O=C1CC(NNc2nc3ccccc3s2)C(=O)N1c1ccc(F)cc1 (stereo not drawn) | 6 | 8 | 69* | 16 | 3 | -18
C[C@H]1CN([C@@H](C)CO)C(=O)c2cc(NC(=O)c3ccncc3)ccc2O[C@@H]1CN(C)S(C)(=O)=O | -7 | -19 | . | . | 8 | .
O=S(=O)(c1cccs1)N1CCCCN2[C@@H](CO)[C@H](c3ccc(C4=CCCC4)cc3)[C@@H]2C1 | 7 | 19 | . | . | 16 | .
Cc1ccc(S(=O)(=O)N(CCCO)CC(O)CON=C2c3ccccc3-c3ccccc32)cc1 (stereo not drawn) | 12 | . | 33 | 56* | -11 | 1
COc1ccc(NC(=O)Nc2ccc3c(c2)CC(=O)N([C@@H](C)CO)C[C@@H](C)[C@H](CN(C)Cc2ccc(-c4ccccc4)cc2)O3)cc1 | 75* | 15 | . | . | 24 | .
C[C@@H]1CN([C@@H](C)CO)C(=O)c2cc(NC(=O)C3CCCCC3)ccc2O[C@@H]1CN(C)C(=O)Nc1ccc(F)cc1 | 15 | -7 | . | . | -4 | .
COc1ccccc1-c1cc(C(F)(F)F)nc(S(=O)(=O)CCCC(=O)Nc2cc(C)on2)n1 | . | . | 39 | 39 | . | -8
SMILES | PAX8 inh HTS | LGR2 inh | TROY signal inh | TWEAK-Fn14 inh | EWS-Fli block | EBV LMP1 NFkB
CCCN1CCC(=O)N([C@H](CSc2ccc(C)cc2)c2ccccc2)CC1 | -162 | . | 50* | 37 | -82 | -22
Cc1cc(C)nc(SCc2cn3ccccc3n2)n1 | -14 | -22 | -17 | -27 | -9 | -3
Cc1cc(=O)oc2c3c(cc(OCC(=O)N[C@@H](C)C(=O)O)c12)OC(C)(C)CC3 | -17 | 0 | -16 | 76* | -12 | 12
CN1C(=O)c2cc(NC(=O)c3cccs3)ccc2OC[C@@H]2O[C@@H](CC(=O)NCC(F)(F)F)CC[C@H]21 | 9 | 4 | . | . | -3 | .
Cn1cnc(CCNC(=O)C[C@H]2CC[C@@H]3[C@H](COC[C@@H](O)CN3C(=O)C3CCCC3)O2)c1 | 6 | 5 | . | . | -4 | .
CCOc1ccc(C(=O)SC2=NCCS2)cc1 | . | . | 36 | 63* | . | 2
COc1ccc(NC(=O)N[C@@H]2C=C[C@@H](CC(=O)NC3CCCCC3)O[C@@H]2CO)cc1 | 15 | -3 | . | . | 2 | .
O=C(CCN1C(=O)/C(=C/c2ccccc2Cl)SC1=S)NNC(=O)c1cccnc1 | -12 | -7 | 11 | -1 | 10 | -2
O=C(CCl)N=c1sccn1Cc1ccc(Cl)cc1Cl | 111* | . | 21 | 55* | 21 | -9
CC(C)(C)c1ccc(C(=O)O/N=C(\N)c2ccccn2)cc1 | 70* | 102* | 89* | 103* | 75* | 74*
CCN(CC)CCN1C(=O)C(O)=C(C(C)=O)C1c1ccccc1[N+](=O)[O-] (stereo not drawn) | 15 | . | 15 | 19 | 14 | -7
CN1C(=O)c2cc(NC(=O)Cc3cccs3)ccc2OC[C@H]2O[C@H](CC(=O)NCc3ccc(-c4ccccc4)cc3)CC[C@H]21 | 2 | 3 | . | . | -5 | .
Cc1ccc(C)c(S(=O)(=O)Nc2ccc(O)c3ccccc23)c1 | 42 | 6 | 42 | 85* | -2 | 10
CCc1ccc(OCC(=O)c2c(O)c3ccccc3oc2=O)cc1 | -5 | 11 | 59* | 16 | 0 | 5
CCOC(=O)C1=C(N)Oc2cc(C)[nH]c(=O)c2C1c1ccncc1 (stereo not drawn) | . | . | . | 76* | . | -2
CCc1ccc2[nH]c(=O)c(CN(CCCN3CCOCC3)C(=O)Nc3ccc(Cl)cc3)cc2c1 | . | 10 | -18 | 5 | . | 9
CC(=O)Nc1cccc(-c2csc(Nc3cc(C)ccn3)n2)c1 | . | . | 21 | 49 | . | -19
C[C@H]1CN([C@@H](C)CO)C(=O)CCCn2nncc2CO[C@@H]1CN(C)C(=O)c1cc(-c2ccccc2)on1 | 7 | 1 | . | . | -4 | .
COc1ccc(S(=O)(=O)N(C(=O)c2ccncc2)c2ccc3oc4c(c3c2)CCCC4)cc1 | 21 | 18 | 44 | 51* | 5 | -2
C[C@H]1CN([C@@H](C)CO)S(=O)(=O)c2ccc(C#CC3CC3)cc2O[C@@H]1CN(C)Cc1ccccc1 | -6 | 9 | . | . | 9 | .
N#CC(C#N)=C1C=CC=CN1/C(=C\c1ccco1)C(=O)c1ccc(Br)cc1 | 102* | 23 | 78* | 92* | . | -21
